Results published in PubChem BioAssay AID2017 (National Center for Advancing Translational Sciences (NCATS), 2009).
Inconclusive results are not listed. Activity calls are given as the source filed them. Calls come from the whole dose curve; as a rule, active = well fitted curve in the direction sought with a large enough effect; inconclusive = small, poorly fitted or top-dose-only effect, or another doubt; inactive = no such curve, though single readings can be large or run the other way.

tested on: 4-diphosphocytidyl-2-C-methyl-D-erythritol kinase IspE (bacterial, species not stated); experiment: Confirmatory Assay for Inhibitors of Human Galactokinase (GALK): CDP-Me assay counterscreen; settings: ATP depletion, Kinase-Glo luminescence; series mostly up to 115 µM
In short: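 CMK (0.25 ug/mL) with 15 uM ATP and 30 uM CDP-ME in 20 mM HEPES pH8.0, 5 mM MgCl2, 40 mM KCl, 1 mM DTT, 0.01% BSA; 1 h room temperature. Residual ATP read by Kinase-Glo Plus luminescence.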

Row | Structure (SMILES) | outcome
1 | O=S(=O)(NCc1cccs1)c1ccc(Br)s1 | inactive
2 | CCOC(=O)C1(Cc2cccc(F)c2)CCN(C(=O)COC)CC1 | inactive
3 | O=C(COc1ccccc1/C=C\c1[nH]c(=O)[nH]c(=O)c1[N+](=O)[O-])Nc1ccccc1 | inactive
4 | COc1ccc2cc(C(N)=O)c(=Nc3ccc(C)cc3)oc2c1 | inactive
5 | CCS(=O)(=O)C1=NN2C(=N)/C(=C\c3ccc(OS(=O)(=O)c4ccccc4)cc3)C(=O)N=C2S1 | inactive
6 | O=C1CCCC2=C1C1(CCCCC1)N=C(Nc1nc3ccccc3o1)N2 | inactive
7 | CCOC(=O)c1cc(-c2ccc(/C=C3/C(=O)N(c4ccc(C(=O)O)cc4)N=C3C)o2)ccc1Cl | inactive
8 | CCOc1cc(/C=C2\C(=O)ON=C2c2ccccc2)cc(Br)c1O | inactive
9 | CCN1CCN(CCNC(=O)c2ccc3nc(-c4cccc(C)c4)c(-c4cccc(C)c4)nc3c2)CC1 | inactive
10 | C=CCN1C(=O)/C(=C/c2ccc(OC(C)=O)c(OCC)c2[N+](=O)[O-])SC1=S | inactive
11 | Cc1[nH][nH]c(=O)c1C(c1ccc(-c2ccc(Cl)c(C(=O)O)c2)o1)c1c(C)[nH][nH]c1=O | inactive
12 | O=C1/C(=C\c2ccc(O)c(O)c2)C(c2ccccc2)=NN1c1ccccc1 | inactive
13 | COC(=O)c1ccc(CSc2ccc3nnc(-c4ccccn4)n3n2)o1 | inactive
14 | O=C(NCCc1ccccc1)c1ccc2c(=O)[nH]c3c(C(=O)NCC4CCCO4)sc(=S)n3c2c1 (stereo not given) | inactive
15 | CCOc1cc(/C=C2/C(=N)N3C(=NC2=O)SN=C3S(C)(=O)=O)ccc1OS(=O)(=O)c1ccccc1 | inactive
16 | CCS(=O)(=O)C1=NSC2=NC(=O)/C(=C\c3ccc(OS(=O)(=O)c4ccccc4)cc3)C(=N)N21 | inactive
17 | Cc1ccc(S(=O)(=O)/N=C2/NC(=O)/C(=C\c3cc(Br)cc(Br)c3O)S2)cc1 | inactive
18 | O=C1c2ccccc2C(=O)C12OC2c1cccc2ccccc12 (stereo not given) | inactive
19 | COc1ccc(-n2nnc3c(=O)n(CC(=O)N4CCC(C)CC4)cnc32)cc1 | inactive
20 | Cc1snc(S(=O)(=O)/C(C#N)=N/Nc2ccc(C(F)(F)F)cc2)c1C#N | inactive
21 | CC(C)OC(=O)C(C(=O)C(F)(F)F)c1cc(NS(=O)(=O)c2ccc3ccccc3c2)c2ccccc2c1O (stereo not given) | inactive
22 | O=C1C=C(N(CCO)Cc2ccccc2)c2ccccc2C1=O | inactive
23 | O=C1C=CC2=C3c4cc(O)c(O)cc4CC3(O)COC2=C1O (stereo not given) | inactive
24 | CC1(C)CC(=O)C2=C(C1)NC(Nc1nc3ccccc3o1)=NC21CCCC1 | inactive
25 | O=C(O)c1cccc(S(=O)(=O)N2CCC(n3nnc4cc(C(F)(F)F)ccc43)CC2)c1 | inactive
